These results are taken from the supplement of paper PMC10849652.

About 7,900 targets were measured; listed, in parts, are those with a hit and a random draw of the rest. About 0.6% of all pairs of compound and target were hits. A number with no mark means an inactive call.

Chain of UniProt O95319 (O95319 whole entry, looked up): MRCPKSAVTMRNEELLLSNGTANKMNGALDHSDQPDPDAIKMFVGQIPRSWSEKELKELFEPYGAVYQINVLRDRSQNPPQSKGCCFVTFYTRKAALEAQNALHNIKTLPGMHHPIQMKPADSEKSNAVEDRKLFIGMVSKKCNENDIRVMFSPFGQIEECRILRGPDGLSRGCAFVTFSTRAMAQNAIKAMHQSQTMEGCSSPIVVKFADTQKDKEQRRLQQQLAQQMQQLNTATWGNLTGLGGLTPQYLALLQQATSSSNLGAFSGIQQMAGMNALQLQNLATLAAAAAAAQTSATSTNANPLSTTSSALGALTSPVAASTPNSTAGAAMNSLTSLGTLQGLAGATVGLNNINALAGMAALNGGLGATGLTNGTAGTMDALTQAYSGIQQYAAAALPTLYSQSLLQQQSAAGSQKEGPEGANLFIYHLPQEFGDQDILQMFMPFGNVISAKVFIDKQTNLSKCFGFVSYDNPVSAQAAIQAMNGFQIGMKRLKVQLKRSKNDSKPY
Chain of UniProt Q92828 (Q92828 whole entry, looked up): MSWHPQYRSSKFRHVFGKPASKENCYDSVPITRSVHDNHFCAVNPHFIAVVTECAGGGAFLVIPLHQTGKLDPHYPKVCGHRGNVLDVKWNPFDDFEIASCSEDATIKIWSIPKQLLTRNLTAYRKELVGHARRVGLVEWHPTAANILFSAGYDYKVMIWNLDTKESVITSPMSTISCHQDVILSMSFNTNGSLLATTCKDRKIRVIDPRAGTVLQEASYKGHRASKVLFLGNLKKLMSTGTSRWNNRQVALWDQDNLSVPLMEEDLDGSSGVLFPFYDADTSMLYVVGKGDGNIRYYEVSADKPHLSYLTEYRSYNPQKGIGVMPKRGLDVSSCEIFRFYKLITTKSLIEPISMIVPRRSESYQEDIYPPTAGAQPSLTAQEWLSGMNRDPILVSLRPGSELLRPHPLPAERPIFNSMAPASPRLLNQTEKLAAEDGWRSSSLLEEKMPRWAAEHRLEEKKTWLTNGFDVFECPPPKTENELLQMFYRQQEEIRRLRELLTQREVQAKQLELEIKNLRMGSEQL
Chain of UniProt Q9NYV4 (Q9NYV4 whole entry, looked up): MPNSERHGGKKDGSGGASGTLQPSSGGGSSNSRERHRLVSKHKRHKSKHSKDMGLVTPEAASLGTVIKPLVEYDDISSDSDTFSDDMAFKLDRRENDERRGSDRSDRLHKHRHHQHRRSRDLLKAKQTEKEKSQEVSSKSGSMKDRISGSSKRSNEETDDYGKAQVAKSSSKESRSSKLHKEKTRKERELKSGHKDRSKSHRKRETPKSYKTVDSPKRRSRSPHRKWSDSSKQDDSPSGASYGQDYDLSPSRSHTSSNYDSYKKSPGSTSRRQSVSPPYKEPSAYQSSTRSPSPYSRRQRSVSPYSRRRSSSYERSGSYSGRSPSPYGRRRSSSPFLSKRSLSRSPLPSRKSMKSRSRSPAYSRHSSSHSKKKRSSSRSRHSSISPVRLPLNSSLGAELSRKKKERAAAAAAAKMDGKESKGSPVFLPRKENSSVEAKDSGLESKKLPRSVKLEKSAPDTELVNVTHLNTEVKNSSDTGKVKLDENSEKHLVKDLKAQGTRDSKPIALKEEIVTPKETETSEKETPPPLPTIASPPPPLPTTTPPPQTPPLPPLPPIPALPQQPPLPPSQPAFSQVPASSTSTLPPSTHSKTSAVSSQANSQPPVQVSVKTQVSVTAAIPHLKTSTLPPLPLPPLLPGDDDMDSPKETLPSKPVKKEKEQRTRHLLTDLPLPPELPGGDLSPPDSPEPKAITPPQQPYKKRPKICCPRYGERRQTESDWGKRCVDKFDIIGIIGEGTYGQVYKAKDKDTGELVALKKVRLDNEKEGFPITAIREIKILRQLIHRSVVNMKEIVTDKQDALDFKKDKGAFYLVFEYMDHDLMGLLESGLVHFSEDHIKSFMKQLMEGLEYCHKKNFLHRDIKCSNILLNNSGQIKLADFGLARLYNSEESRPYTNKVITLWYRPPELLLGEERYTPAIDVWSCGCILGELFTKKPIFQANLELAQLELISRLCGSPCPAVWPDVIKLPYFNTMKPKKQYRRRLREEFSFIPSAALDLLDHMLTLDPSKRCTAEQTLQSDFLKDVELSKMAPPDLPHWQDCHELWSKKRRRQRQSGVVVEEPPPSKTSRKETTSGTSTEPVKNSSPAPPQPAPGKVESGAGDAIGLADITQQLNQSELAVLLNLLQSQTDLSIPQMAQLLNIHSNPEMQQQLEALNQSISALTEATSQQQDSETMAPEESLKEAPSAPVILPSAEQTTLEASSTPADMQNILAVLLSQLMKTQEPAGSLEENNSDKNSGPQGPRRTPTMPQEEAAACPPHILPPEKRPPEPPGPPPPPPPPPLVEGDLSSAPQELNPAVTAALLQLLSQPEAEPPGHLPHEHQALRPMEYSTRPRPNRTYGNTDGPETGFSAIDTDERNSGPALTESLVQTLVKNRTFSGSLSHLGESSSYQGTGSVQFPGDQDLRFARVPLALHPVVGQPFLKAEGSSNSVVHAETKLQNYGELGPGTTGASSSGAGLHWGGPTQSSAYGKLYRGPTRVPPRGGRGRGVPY
Chain of UniProt P35520 (P35520 whole entry, looked up): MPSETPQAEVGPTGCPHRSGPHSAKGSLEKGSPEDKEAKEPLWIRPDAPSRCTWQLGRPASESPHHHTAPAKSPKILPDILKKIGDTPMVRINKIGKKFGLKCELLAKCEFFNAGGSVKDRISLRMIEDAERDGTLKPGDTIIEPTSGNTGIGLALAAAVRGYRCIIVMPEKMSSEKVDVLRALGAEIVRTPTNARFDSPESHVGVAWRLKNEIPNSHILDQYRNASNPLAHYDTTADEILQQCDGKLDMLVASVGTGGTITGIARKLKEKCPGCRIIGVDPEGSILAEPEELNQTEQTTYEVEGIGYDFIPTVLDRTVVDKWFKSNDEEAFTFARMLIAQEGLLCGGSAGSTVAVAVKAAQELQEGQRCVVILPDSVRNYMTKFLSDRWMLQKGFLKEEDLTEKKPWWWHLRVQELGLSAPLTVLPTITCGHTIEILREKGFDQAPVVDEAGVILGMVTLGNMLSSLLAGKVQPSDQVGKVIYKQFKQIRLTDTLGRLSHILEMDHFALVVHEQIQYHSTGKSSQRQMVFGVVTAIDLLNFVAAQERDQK
Chain of UniProt P51946 (P51946 whole entry, looked up): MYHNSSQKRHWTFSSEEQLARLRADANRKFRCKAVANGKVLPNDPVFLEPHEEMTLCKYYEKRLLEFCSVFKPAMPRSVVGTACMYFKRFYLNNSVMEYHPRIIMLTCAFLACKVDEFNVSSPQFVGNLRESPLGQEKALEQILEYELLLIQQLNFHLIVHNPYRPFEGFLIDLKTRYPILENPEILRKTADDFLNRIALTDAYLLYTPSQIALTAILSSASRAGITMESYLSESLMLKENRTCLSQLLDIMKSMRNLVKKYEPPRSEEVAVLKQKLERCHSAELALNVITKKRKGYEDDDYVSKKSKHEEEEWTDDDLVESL
Chain of UniProt P00915 (P00915 whole entry, looked up): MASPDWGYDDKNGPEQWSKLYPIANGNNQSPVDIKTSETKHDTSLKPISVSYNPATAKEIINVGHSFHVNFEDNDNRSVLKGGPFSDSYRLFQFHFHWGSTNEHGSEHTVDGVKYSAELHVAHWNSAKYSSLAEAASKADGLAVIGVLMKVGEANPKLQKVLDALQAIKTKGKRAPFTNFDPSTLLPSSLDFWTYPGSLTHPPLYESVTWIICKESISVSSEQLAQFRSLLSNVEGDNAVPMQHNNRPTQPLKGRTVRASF
Chain of UniProt O75122 (O75122 whole entry, looked up): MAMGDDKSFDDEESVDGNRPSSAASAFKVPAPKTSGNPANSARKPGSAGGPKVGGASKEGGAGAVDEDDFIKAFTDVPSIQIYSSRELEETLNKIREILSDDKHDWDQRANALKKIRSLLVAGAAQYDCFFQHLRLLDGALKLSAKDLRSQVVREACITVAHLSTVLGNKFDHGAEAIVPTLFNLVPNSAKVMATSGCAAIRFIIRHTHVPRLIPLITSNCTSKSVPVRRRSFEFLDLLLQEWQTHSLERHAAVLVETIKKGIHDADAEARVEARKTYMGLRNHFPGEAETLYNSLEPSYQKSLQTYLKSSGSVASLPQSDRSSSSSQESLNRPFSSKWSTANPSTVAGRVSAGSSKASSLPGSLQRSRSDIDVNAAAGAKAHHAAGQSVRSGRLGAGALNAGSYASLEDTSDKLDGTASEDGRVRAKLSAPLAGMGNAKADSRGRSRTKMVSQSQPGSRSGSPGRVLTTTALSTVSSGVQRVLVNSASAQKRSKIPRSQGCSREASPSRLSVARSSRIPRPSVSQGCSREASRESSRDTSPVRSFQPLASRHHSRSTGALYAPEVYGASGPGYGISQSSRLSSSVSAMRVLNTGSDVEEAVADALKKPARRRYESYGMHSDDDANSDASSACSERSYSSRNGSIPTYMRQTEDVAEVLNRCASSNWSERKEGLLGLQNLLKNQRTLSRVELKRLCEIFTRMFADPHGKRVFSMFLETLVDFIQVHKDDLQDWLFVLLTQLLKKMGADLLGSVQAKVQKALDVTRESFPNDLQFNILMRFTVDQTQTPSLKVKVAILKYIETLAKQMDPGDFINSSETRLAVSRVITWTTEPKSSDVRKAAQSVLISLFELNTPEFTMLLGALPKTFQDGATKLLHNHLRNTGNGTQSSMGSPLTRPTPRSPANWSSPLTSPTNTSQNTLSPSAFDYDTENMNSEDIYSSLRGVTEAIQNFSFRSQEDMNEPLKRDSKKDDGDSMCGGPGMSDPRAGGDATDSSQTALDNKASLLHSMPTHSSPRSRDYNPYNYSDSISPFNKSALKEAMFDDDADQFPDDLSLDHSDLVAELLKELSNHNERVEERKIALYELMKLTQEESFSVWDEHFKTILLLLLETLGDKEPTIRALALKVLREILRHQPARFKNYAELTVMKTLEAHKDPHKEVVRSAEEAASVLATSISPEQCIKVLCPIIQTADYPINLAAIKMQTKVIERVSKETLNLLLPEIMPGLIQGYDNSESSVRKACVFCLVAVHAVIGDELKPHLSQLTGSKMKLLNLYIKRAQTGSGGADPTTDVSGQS
Chain of UniProt Q9P0B6 (Q9P0B6 whole entry, looked up): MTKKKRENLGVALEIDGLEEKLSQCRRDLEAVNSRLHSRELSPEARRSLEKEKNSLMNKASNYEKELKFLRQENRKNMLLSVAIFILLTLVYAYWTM

Compound in this experiment: c1cn2cc(-c3ccc4cn[nH]c4c3)nc(Nc3ccc(N4CCOCC4)cc3)c2n1 [entospletinib]
In words: log2 fold change, soluble protein after heating vs DMSO (PISA); higher = thermal stabilisation; K562 cells, 10 uM, 30 min; active = over 0.2 and 3.5 SD of the protein, either way, in both replicates (recomputed). In short, it runs like this:
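K562 cells (2×10^6 cells/mL) were treated with 10 μM compound for 30 min, and aliquots were heated for 3 min over 48°C-58°C. Pooled aliquots were extracted in PBS with 0.5% NP-40 at 4°C, and the supernatant after 21,000xg for 90 min was measured by TMTpro 16plex LC-MS/MS with channel sums equalised. Reported thermal stability, relative to control samples and from duplicates, is a log2 fold change.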
In the case of CHERP (UniProt Q8IWX8), the log2 fold change was 0.026.
The result for COX20 isoform 2 (UniProt Q5RI15) reads -0.022; that for CDK8 (UniProt P49336), -0.037; that for CAMK2G isoform 6 (UniProt Q13555), 0.131.
CHKA (UniProt P35790): the log2 fold change was 0.021.
As to CLCN3 isoform 2 (UniProt P51790), the log2 fold change was -0.039.
In the case of CHAC2 (UniProt Q8WUX2), the log2 fold change is 0.323.
The value for COQ7 (UniProt Q99807) was 0.026.
The result for CKB (UniProt P12277) reads 0.063; that for CLPTM1L (UniProt Q96KA5), -0.025; that for CELF2 isoform 3 (UniProt O95319), 0.009.
With CSNK2A1 (UniProt P68400), the log2 fold change is 0.113.
For COPS4 (UniProt Q9BT78), the log2 fold change was 0.003.
With CLASP2 (UniProt O75122), the log2 fold change is -0.003.
With CCNH (UniProt P51946), the log2 fold change was -0.019.
The value for CCM2 isoform 2 (UniProt Q9BSQ5) was -0.019.
The result for CDAN1 (UniProt Q8IWY9) reads 0.023; that for CDK12 (UniProt Q9NYV4), 0.058.
The value for CD151 (UniProt P48509) was -0.121; that for CPT1A (UniProt P50416) was 0.019.
On to CFAP58 (UniProt Q5T655), for which the log2 fold change is -1.11 (active).
The result for CFAP47 (UniProt Q6ZTR5) reads -0.052.
The value for C19orf54 (UniProt Q5BKX5) was 0.17; that for CORO2A (UniProt Q92828) was 0.078.
Take CCND3 (UniProt P30281): the log2 fold change was -0.154.
The result for CBS (UniProt P35520) reads 0.016; that for CEMIP2 (UniProt Q9UHN6), 0.04.
As for CA1 (UniProt P00915), the log2 fold change was 0.018.
As for CRKL (UniProt P46109), the log2 fold change was 0.014.
The result for CHEK1 (UniProt O14757) reads -0.057.
In the case of CDK13 (UniProt Q14004), the log2 fold change was 0.065.
The result for COA6 isoform 2 (UniProt Q5JTJ3) reads 0.004; that for CHAMP1 (UniProt Q96JM3), 0.002; that for CCDC167 (UniProt Q9P0B6), 0.034.
Turning to C16orf58 (UniProt Q96GQ5), the log2 fold change is 0.011.
The result for CPSF7 isoform 3 (UniProt Q8N684) reads -0.011; that for CDK5 (UniProt Q00535), -0.022; that for CSTF2 (UniProt P33240), 0.022.
